# From PubChem BioAssay (NCATS)
# Results filed as inconclusive are left out. Entries that show only a call come without a potency. Active and inactive are the calls of the source. Calls come from the whole dose curve; tested in HEK293 reporter line.
# Test: qHTS for Inhibitors of the Functional Ribonucleoprotein Complex (vRNP) of Lassa (LASV) Arenavirus: LASV Primary Screen - GLuc reporter signal (AID 1347082); note: nearly all actives have a fitted effect of over 60% in size
# Settings: LASV minigenome vRNP, Gaussia luciferase reporter; series mostly up to 57.5 µM
# Potency is the fitted concentration of half-maximal effect.
row,SMILES,Potency
1,O=C1c2ccccc2C(=O)c2c(O)c(O)cc(O)c21,inactive
2,CC1CC[C@@]2(OC1)O[C@H]1CC3[C@@H]4C[C@@H](O)[C@@]5(O)C[C@@H](O)[C@H](O)C[C@]5(C)[C@H]4CC[C@]3(C)[C@H]1[C@@H]2C (stereo not given in full),inactive
3,CCCCCCCCC1CCC(=O)O1 (stereo not given),inactive
4,CCCC(=O)OCCC(C)CCC=C(C)C (stereo not given),inactive
5,C=C1[C@H]2CC[C@@H]3[C@H]2C(C)(C)CCC[C@]13C,inactive
6,CCCCCCCCCCCCCC/C(C(=O)O)=C(\C)C(=O)O,inactive
7,CC(C)CCOC(=O)CC(C)C,inactive
8,NC1(C(=O)N[C@@H](CCO)c2ccc(Cl)cc2)CCN(c2ncnc3[nH]ccc23)CC1,0.968 µM (active)
9,CC/C=C\CC1=C(C)CCC1=O,inactive
10,O=C(OCc1ccccc1)c1ccccc1O,inactive
11,NC1(Cc2ccc(Cl)cc2)CCN(c2ncnc3[nH]ccc23)CC1,9.68 µM (active)
12,CN1CC[C@@]2([C@@]34CCN(C)C3Nc3ccccc34)c3ccccc3NC12 (stereo not given in full),inactive
13,CCN1C[C@]2(COC(=O)c3ccccc3N3C(=O)CC(C)C3=O)CC[C@H](OC)[C@@]34C5C[C@@H]6[C@@H](OC)C[C@@](O)(C5[C@H]6OC)[C@](O)([C@@H](OC)C23)[C@@H]14 (stereo not given in full),inactive
14,CNC(=O)c1cccc(-c2ccc3c(N4CCOC[C@H]4C)nc(N4CCOC[C@H]4C)nc3n2)c1,0.137 µM (active)
15,CC(C)=CCC/C(C)=C/CC/C(C)=C/CCC1(C)CCc2cc(O)ccc2O1 (stereo not given),inactive
16,COc1ccc(OC)cc1,inactive
17,COc1cc(O)cc2c1[C@@H]1Oc3c(ccc(O)c3CC=C(C)C)[C@@H]1CO2,inactive
18,COC(=O)/C=C/c1ccccc1,inactive
19,COc1c(-c2ccc(O)cc2)oc2cc(O)cc(O)c2c1=O,inactive
20,CSc1c(Cl)c(Cl)c(Cl)c(Cl)c1Cl,inactive

row,SMILES,Potency
1,CO[C@H]1C=CCCC=CC(=O)O[C@H]([C@H](C)C(=O)CCCC2CC(=O)NC(=O)C2)C(C)=C[C@@H](C)[C@@H]1O,inactive
2,CCOC(=O)c1c(C)cc(O)cc1O,inactive
3,CC(C)Nc1nc(N)nc(Cl)n1,inactive
4,C=CC(C)=CCC=C(C)C,inactive
5,O=C(O)c1ccccc1,inactive
6,CCCCC(CC)C(=O)O (stereo not given),inactive
7,O=C(O)c1ccccc1Cc1ccccc1,inactive
8,CC=C(C)C(=O)OC1CCN2CC=C(COC(=O)C(O)(C(C)OC)C(C)(C)O)C12 (stereo not given),inactive
9,COc1c2c(c(OC)c3c1c(=O)c1ccccc1n3C)OCO2,inactive
10,Nc1ncnc2c1ncn2[C@@H]1O[C@H](COP(=O)(O)OP(=O)(O)OC[C@H]2OC(O)[C@H](O)[C@@H]2O)[C@@H](O)[C@H]1O (stereo not given in full),inactive
11,C/C=C(/C)C(=O)O[C@H]1[C@@H](O)c2c(ccc3ccc(=O)oc23)OC1(C)C,inactive
12,c1ccc2c3c([nH]c2c1)C1(CCCCC1)NCC3,inactive
13,CO[C@H]1[C@@H](OC)CC(OC2OC(CO)C(O)C(O)C2O)/C(=C\C#N)[C@@H]1O (stereo not given in full),inactive
14,NC(=O)c1ncn([C@@H]2O[C@H](CO)[C@@H](O)[C@@H]2O)c1O,inactive
15,COc1cc2c(cc1OC)C1Cc3ccc(OC)c(OC)c3C[N+]1([O-])CC2 (stereo not given),inactive
16,Cn1c2c(c(=O)c3ccccc31)CCC(C)(C)O2,inactive
17,C=C1CC/C=C(\C)CC[C@@H]2[C@@H]1CC2(C)C,inactive
18,CN=CNc1ccc(C)cc1C,inactive
19,O=C1c2ccccc2-n2c1nc1ccccc1c2=O,inactive
20,OC[C@H]1O[C@@H](n2cnc3c(NC4CCCCC4)ncnc32)[C@H](O)[C@@H]1O,inactive

# Test: qHTS for Inhibitors of the Functional Ribonucleoprotein Complex (vRNP) of Lassa (LASV) Arenavirus: Viability assay - alamar blue signal for LASV Primary Screen (AID 1347083); note: nearly all actives have a fitted effect of over 80% in size
# Settings: cell viability, alamar blue fluorescence (LASV minigenome counter-screen); series mostly up to 57.5 µM
row,SMILES,Potency
1,O=C1c2ccccc2C(=O)c2c(O)c(O)cc(O)c21,inactive
2,CC1CC[C@@]2(OC1)O[C@H]1CC3[C@@H]4C[C@@H](O)[C@@]5(O)C[C@@H](O)[C@H](O)C[C@]5(C)[C@H]4CC[C@]3(C)[C@H]1[C@@H]2C (stereo not given in full),inactive
3,CCCCCCCCC1CCC(=O)O1 (stereo not given),inactive
4,CCCC(=O)OCCC(C)CCC=C(C)C (stereo not given),inactive
5,C=C1[C@H]2CC[C@@H]3[C@H]2C(C)(C)CCC[C@]13C,inactive
6,CCCCCCCCCCCCCC/C(C(=O)O)=C(\C)C(=O)O,inactive
7,CC(C)CCOC(=O)CC(C)C,inactive
8,NC1(C(=O)N[C@@H](CCO)c2ccc(Cl)cc2)CCN(c2ncnc3[nH]ccc23)CC1,0.385 µM (active)
9,CC/C=C\CC1=C(C)CCC1=O,inactive
10,O=C(OCc1ccccc1)c1ccccc1O,inactive
11,NC1(Cc2ccc(Cl)cc2)CCN(c2ncnc3[nH]ccc23)CC1,2.73 µM (active)
12,CN1CC[C@@]2([C@@]34CCN(C)C3Nc3ccccc34)c3ccccc3NC12 (stereo not given in full),inactive
13,CCN1C[C@]2(COC(=O)c3ccccc3N3C(=O)CC(C)C3=O)CC[C@H](OC)[C@@]34C5C[C@@H]6[C@@H](OC)C[C@@](O)(C5[C@H]6OC)[C@](O)([C@@H](OC)C23)[C@@H]14 (stereo not given in full),inactive
14,CNC(=O)c1cccc(-c2ccc3c(N4CCOC[C@H]4C)nc(N4CCOC[C@H]4C)nc3n2)c1,0.137 µM (active)
15,CC(C)=CCC/C(C)=C/CC/C(C)=C/CCC1(C)CCc2cc(O)ccc2O1 (stereo not given),inactive
16,COc1ccc(OC)cc1,inactive
17,COc1cc(O)cc2c1[C@@H]1Oc3c(ccc(O)c3CC=C(C)C)[C@@H]1CO2,inactive
18,COC(=O)/C=C/c1ccccc1,inactive
19,COc1c(-c2ccc(O)cc2)oc2cc(O)cc(O)c2c1=O,inactive
20,CSc1c(Cl)c(Cl)c(Cl)c(Cl)c1Cl,inactive

row,SMILES,Potency
1,CO[C@H]1C=CCCC=CC(=O)O[C@H]([C@H](C)C(=O)CCCC2CC(=O)NC(=O)C2)C(C)=C[C@@H](C)[C@@H]1O,inactive
2,CCOC(=O)c1c(C)cc(O)cc1O,inactive
3,CC(C)Nc1nc(N)nc(Cl)n1,inactive
4,C=CC(C)=CCC=C(C)C,inactive
5,O=C(O)c1ccccc1,inactive
6,CCCCC(CC)C(=O)O (stereo not given),inactive
7,O=C(O)c1ccccc1Cc1ccccc1,inactive
8,CC=C(C)C(=O)OC1CCN2CC=C(COC(=O)C(O)(C(C)OC)C(C)(C)O)C12 (stereo not given),inactive
9,COc1c2c(c(OC)c3c1c(=O)c1ccccc1n3C)OCO2,inactive
10,Nc1ncnc2c1ncn2[C@@H]1O[C@H](COP(=O)(O)OP(=O)(O)OC[C@H]2OC(O)[C@H](O)[C@@H]2O)[C@@H](O)[C@H]1O (stereo not given in full),inactive
11,C/C=C(/C)C(=O)O[C@H]1[C@@H](O)c2c(ccc3ccc(=O)oc23)OC1(C)C,inactive
12,c1ccc2c3c([nH]c2c1)C1(CCCCC1)NCC3,inactive
13,CO[C@H]1[C@@H](OC)CC(OC2OC(CO)C(O)C(O)C2O)/C(=C\C#N)[C@@H]1O (stereo not given in full),inactive
14,NC(=O)c1ncn([C@@H]2O[C@H](CO)[C@@H](O)[C@@H]2O)c1O,inactive
15,COc1cc2c(cc1OC)C1Cc3ccc(OC)c(OC)c3C[N+]1([O-])CC2 (stereo not given),inactive
16,Cn1c2c(c(=O)c3ccccc31)CCC(C)(C)O2,inactive
17,C=C1CC/C=C(\C)CC[C@@H]2[C@@H]1CC2(C)C,inactive
18,CN=CNc1ccc(C)cc1C,inactive
19,O=C1c2ccccc2-n2c1nc1ccccc1c2=O,inactive
20,OC[C@H]1O[C@@H](n2cnc3c(NC4CCCCC4)ncnc32)[C@H](O)[C@@H]1O,inactive
